This is part of a sample that, as a whole, favours compounds with a hit. Of some 83,000 tested, about 20% had one in any assay.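 Assay: single dose, 48 h. Readout: percent growth (0 = no net growth; negative = cell death). Active: <10.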 Active and inactive are the calls of the source.
Legend:
Assay in all cases: NCI-60 one-dose screen, 48 h (100 = growth as untreated, 0 = no growth, -100 = all killed)
Conditions in all cases: 10 µM unless noted
SK-MEL-2 melanoma = system: SK-MEL-2 melanoma
EKVX NSCLC = system: EKVX NSCLC
SN12C renal = system: SN12C renal
UO-31 renal = system: UO-31 renal
TK-10 renal = system: TK-10 renal
ACHN renal = system: ACHN renal
CAKI-1 renal = system: CAKI-1 renal
A498 renal = system: A498 renal
CCRF-CEM leukemia = system: CCRF-CEM leukemia
MOLT-4 leukemia = system: MOLT-4 leukemia

Measured: growth

O=C(CSc1nc2ccccc2c(=O)n1-c1ccccc1)N/N=C/c1ccc(Oc2ccc(Br)cc2)cc1
inactive: SK-MEL-2 melanoma 93% | EKVX NSCLC 60.7% | SN12C renal 40.7% | UO-31 renal 91.5% | TK-10 renal 101% | ACHN renal 91.4% | CAKI-1 renal 70.8% | A498 renal 82.3% | CCRF-CEM leukemia 56.9% | MOLT-4 leukemia 55.5%

Cc1cc(=O)oc2cc(OCCCOc3ccc(/C=C/C(=O)Nc4ccc(Br)cc4)cc3)ccc12
inactive: SK-MEL-2 melanoma 91.1% | EKVX NSCLC 91.6% | SN12C renal 89.9% | UO-31 renal 82.3% | TK-10 renal 78.9% | ACHN renal 46.7% | CAKI-1 renal 104% | A498 renal 82.9% | CCRF-CEM leukemia 83.6% | MOLT-4 leukemia 96.4%

CN1CCN(c2ccc(Nc3nc(NCCNS(=O)(=O)c4ccccc4)c4sccc4n3)cc2)CC1
inactive: SK-MEL-2 melanoma 98.6% | EKVX NSCLC 95.2% | SN12C renal 95% | UO-31 renal 81.2% | TK-10 renal 142% | ACHN renal 101% | CAKI-1 renal 76.4% | A498 renal 101% | CCRF-CEM leukemia 105% | MOLT-4 leukemia 95.3%

COc1ccc(-c2c(C(N)=O)c(N)n(Cc3nc4ccccc4[nH]3)c(=O)c2C#N)c(OC)c1
inactive: SK-MEL-2 melanoma 99.2% | EKVX NSCLC 95.4% | SN12C renal 101% | UO-31 renal 68% | TK-10 renal 150% | ACHN renal 96.2% | CAKI-1 renal 78.9% | A498 renal 102% | CCRF-CEM leukemia 107% | MOLT-4 leukemia 102%

CC1=C(C)C(=O)C(Nc2cccc(C(=O)OC(C)(C)C)c2)=C(Cl)C1=O
inactive: SK-MEL-2 melanoma 95.8% | EKVX NSCLC 90.2% | SN12C renal 84.1% | UO-31 renal 86.5% | TK-10 renal 116% | ACHN renal 79.6% | CAKI-1 renal 76.1% | A498 renal 59.8% | CCRF-CEM leukemia 21.9% | MOLT-4 leukemia 45.3%

NC1C2CCC1CN(c1cnc(C(=O)Nc3cc(F)cc4cccnc34)cn1)C2 (stereo not given)
inactive: SK-MEL-2 melanoma 101% | EKVX NSCLC 71.2% | SN12C renal 56.1% | UO-31 renal 34.9% | TK-10 renal 91.2% | ACHN renal 28.3% | CAKI-1 renal 38.5% | A498 renal 72.8% | CCRF-CEM leukemia 25% | MOLT-4 leukemia 16.3%

CN1CCN(Cc2ccc(NC(=O)c3cncc(C#Cc4cnc5ccc(N6CCOCC6)nn45)c3)cc2C(F)(F)F)CC1
active: SK-MEL-2 melanoma -88.3% | EKVX NSCLC -47.5% | SN12C renal -22.1% | UO-31 renal -81.2% | TK-10 renal -64.3% | ACHN renal -97.8% | CAKI-1 renal -50.3% | A498 renal -94.3% | CCRF-CEM leukemia -2.39% | MOLT-4 leukemia 0.376%

C=CCSC1=NC2C(N(CC)C(=O)N2CC)N1/N=C/C=C/c1ccccc1OC (stereo not given)
inactive: SK-MEL-2 melanoma 98.7% | EKVX NSCLC 83.7% | SN12C renal 97.5% | UO-31 renal 68.3% | TK-10 renal 122% | ACHN renal 74.7% | CAKI-1 renal 49.5% | A498 renal 55.1% | CCRF-CEM leukemia 63.5% | MOLT-4 leukemia 70.6%

CCCCN1C(=O)/C(=c2\sc3n(c2=O)C2C(NN=3)N(CC)C(=O)N2CC)c2cccc(C)c21 (stereo not given)
inactive: SK-MEL-2 melanoma 97.6% | EKVX NSCLC 46.6% | SN12C renal 62% | UO-31 renal 54.7% | TK-10 renal 82.9% | ACHN renal 47.2% | CAKI-1 renal 35.3% | CCRF-CEM leukemia 18.7% | MOLT-4 leukemia 45.1%
active: A498 renal 5.04%

CCN(CC)CCOc1ccc(C(=C(C)c2ccc(OC)cc2)c2ccc(OCCN(CC)CC)cc2)cc1
inactive: EKVX NSCLC 39.1% | SN12C renal 34.6% | TK-10 renal 18.8%
active: SK-MEL-2 melanoma -36.7% | UO-31 renal -75.1% | ACHN renal -34.1% | CAKI-1 renal -18.2% | A498 renal -29% | CCRF-CEM leukemia -10.8% | MOLT-4 leukemia 1.17%

O=C(Nc1ccccc1)Nc1nc2ccc([N+](=O)[O-])cc2[nH]1
inactive: SK-MEL-2 melanoma 53.9% | EKVX NSCLC 43.6% | SN12C renal 62.7% | UO-31 renal 44.2% | TK-10 renal 39.1% | ACHN renal 37.6% | CAKI-1 renal 27.1% | A498 renal 11.1% | CCRF-CEM leukemia 52.2% | MOLT-4 leukemia 55.7%

O=C(Nc1ccc(N=Cc2c(O)[nH]c3ccccc23)cc1)Nc1ccc(S(=O)(=O)Nc2ncccn2)cc1
inactive: SK-MEL-2 melanoma 111% | EKVX NSCLC 98.1% | SN12C renal 98.8% | UO-31 renal 81.7% | TK-10 renal 108% | ACHN renal 104% | CAKI-1 renal 94.8% | A498 renal 114% | CCRF-CEM leukemia 109% | MOLT-4 leukemia 121%

CC/C(=C(/c1ccc(Cl)cc1)c1ccc(OCCN)cc1)c1ccccc1
inactive: SK-MEL-2 melanoma 105% | EKVX NSCLC 102% | SN12C renal 104% | UO-31 renal 78.2% | TK-10 renal 115% | ACHN renal 96.1% | CAKI-1 renal 74.6% | A498 renal 92.9% | CCRF-CEM leukemia 80.5% | MOLT-4 leukemia 84.1%
